This is a sample that favours compounds with a hit; in the whole collection about 11% have one here.
ALDH1A1 inh: qHTS Assay for Inhibitors of Aldehyde Dehydrogenase 1 (ALDH1A1); Aldehyde dehydrogenase 1A1 (Homo sapiens), P00352; Purified ALDH1A1, NADH fluorescence, propionaldehyde substrate; Potency, µM (top dose mostly 75.3 µM), actives largely listed as inhibitors; 220,000 tested, 7.3% active; AID 1030, 2008
Target sequence (P00352 whole entry, looked up): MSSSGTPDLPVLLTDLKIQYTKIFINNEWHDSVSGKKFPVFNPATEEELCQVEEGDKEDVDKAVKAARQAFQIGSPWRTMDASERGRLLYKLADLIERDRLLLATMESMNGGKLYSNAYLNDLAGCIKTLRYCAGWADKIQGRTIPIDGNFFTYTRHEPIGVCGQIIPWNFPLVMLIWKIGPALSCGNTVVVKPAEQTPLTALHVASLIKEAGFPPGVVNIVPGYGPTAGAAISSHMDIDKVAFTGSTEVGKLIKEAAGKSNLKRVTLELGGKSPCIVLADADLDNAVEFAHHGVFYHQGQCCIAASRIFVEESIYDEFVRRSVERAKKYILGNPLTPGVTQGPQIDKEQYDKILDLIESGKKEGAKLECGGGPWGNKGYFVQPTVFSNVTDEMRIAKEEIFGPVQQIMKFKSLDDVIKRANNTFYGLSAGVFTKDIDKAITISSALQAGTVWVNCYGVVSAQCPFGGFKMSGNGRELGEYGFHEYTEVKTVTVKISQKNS
HPGD inh: qHTS Assay for Inhibitors of HPGD (15-Hydroxyprostaglandin Dehydrogenase); purified HPGD, NADH fluorescence kinetic, PGE2 substrate; AID 894, 2007; 15-hydroxyprostaglandin dehydrogenase [NAD(+)] (Homo sapiens), P15428; Potency, µM, hits mostly inhibitors; 150,000 tested, 4.3% active
Target sequence (P15428 whole entry, looked up): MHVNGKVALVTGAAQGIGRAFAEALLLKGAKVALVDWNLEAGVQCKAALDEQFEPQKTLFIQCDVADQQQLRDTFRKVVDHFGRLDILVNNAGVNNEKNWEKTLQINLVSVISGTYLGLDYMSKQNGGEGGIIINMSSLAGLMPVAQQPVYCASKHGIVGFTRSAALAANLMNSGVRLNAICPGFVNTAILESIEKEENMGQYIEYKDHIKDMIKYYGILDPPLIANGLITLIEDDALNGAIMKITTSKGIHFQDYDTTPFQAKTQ
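20 nM HPGD preincubated 15 min at room temperature with compound in 50 mM Tris-HCl pH 8, 0.01% Tween 20. Started with 1 mM NAD+ and 30 uM prostaglandin E2; NADH fluorescence (360/450 nm) read 5 times over 30-s intervals, last minus first.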
PNC assembly inh: High Content Assay for Compounds that inhibit the Assembly of the Perinucleolar Compartment; PC3M PTB-GFP, PNC prevalence imaging, 16 h; hits give low values; activity change (PNC), negative = inhibition, % at 10 µM; 140,000 tested, 3.1% active; AID 2417, 2010;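 active = readout at or below -70, meaning at least 70% loss of cells showing the perinucleolar compartment, a nuclear body marking cancer cells; inconclusive = readout between -30 and a set limit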
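Compounds are pinned in duplicate onto adhered PC3M cells stably expressing GFP-tagged PTB and incubated 16 h at 37 C. Cells are then fixed, nuclei stained with Hoechst, and PNC-positive cells counted.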
Of the large screens only hits and unclear results are named; the others gave an inactive call. Unless noted, calls follow the shape of the dose curve; as a rule, active = well fitted inhibition curve with a large enough effect (not every such curve was filed as active); inconclusive = small, poorly fitted or top-dose-only effect, or another doubt; inactive = no such curve, though single readings can be large or run the other way.

COc1ccccc1Nc1nc(N)nc(CSC(=S)N2CC(C)CC(C)C2)n1 (centres undefined)	ALDH1A1 inh inconclusive
COc1ccc(CCNC(=O)Cn2c(=O)[nH]c3ccsc3c2=O)cc1OC	none (no result: HPGD inh, PNC assembly inh)
Cc1ccc(-c2ccc(SCC(=O)c3ccccc3)nn2)cc1	ALDH1A1 inh inconclusive, HPGD inh inconclusive
O=C1c2ccccc2NC(c2ccc(Cl)cc2Cl)N1O (centres undefined)	none
COc1ccc(-c2noc(-c3cc4ccccc4oc3=O)n2)cc1	ALDH1A1 inh inconclusive
Cc1oc(-c2ccccc2Cl)nc1CSCC(=O)NC1CCCC1	ALDH1A1 inh 14.1µM
COc1ccc(NC(=O)C2CC(=O)n3ncnc3N2)cc1 (centres undefined)	none
Cc1noc(C)c1C(=O)N1CCC2(CC1)CN(C(=O)Nc1cccc(F)c1)C2	none (no result: PNC assembly inh)
COc1ccc(CCN2C(=O)CS/C2=N/NC(=O)c2ccccc2F)cc1OC	none
CCOC(=O)c1ccc(NC(=O)CCOc2ccccc2)cc1	none
O=C(/C=C1\NCC2c3ccccc3CCN2C1=O)c1ccccc1 (centres undefined)	ALDH1A1 inh 20µM
CCOC(=O)N1CCN(C(=O)c2cn(C)c3ccc(S(=O)(=O)N4CCC(C)CC4)cc3c2=O)CC1	none (no result: HPGD inh, PNC assembly inh)
CC(=O)C1CCC2C3CC=C4CC(O)CC[C@@]4(C)C3CC[C@]12C (some centres undefined)	none (no result: PNC assembly inh)
Cc1cc(C(=O)COC(=O)c2ccncc2)c(C)n1Cc1ccco1	none (no result: HPGD inh, PNC assembly inh)
COc1ccc([N+](=O)[O-])cc1N(CC(=O)N(C)C)S(C)(=O)=O	none (no result: HPGD inh, PNC assembly inh)
COc1ccc(-n2[nH]c3c4c(ncc3c2=O)CCCCC4)cc1	none (no result: PNC assembly inh)
CCOC(=O)CCSc1cc(C)c2ccccc2n1	none (no result: HPGD inh, PNC assembly inh)
CCOC(=O)Cn1nnnc1CN(CCc1ccccc1)Cc1cc2cc(CC)ccc2[nH]c1=O	ALDH1A1 inh inconclusive
CCN(C(=O)CSc1nnc(-c2c[nH]c3ccccc23)o1)C1CCS(=O)(=O)C1 (centres undefined)	none (no result: HPGD inh, PNC assembly inh)
CCOC(=O)Cc1nn(Cc2nc(-c3ccc(C)cc3)cs2)c(=O)c2ccccc12	none (no result: HPGD inh, PNC assembly inh)
O=C(N/N=C/c1ccc(OC(F)F)cc1OC(F)F)c1cccc(S(=O)(=O)N2CCOCC2)c1	none (no result: HPGD inh, PNC assembly inh)
COc1ccc(OC)c(NC(=O)NCCc2cccc(Cl)c2)c1	none (no result: HPGD inh, PNC assembly inh)
NS(=O)(=O)c1ccc(CCNC(=O)/C=C/c2cccc([N+](=O)[O-])c2)cc1	none (no result: HPGD inh, PNC assembly inh)
c1ccc(C(c2nnnn2C2CCCC2)N2CCN(c3nc4ccccc4s3)CC2)cc1 (centres undefined)	ALDH1A1 inh 14µM
CCc1cc2c(SCC(=O)NC3CCS(=O)(=O)C3)ncnc2s1 (centres undefined)	none (no result: HPGD inh, PNC assembly inh)
COc1ccc(-n2ncc(Cl)c(Cl)c2=O)cc1	ALDH1A1 inh 10µM (no result: HPGD inh, PNC assembly inh)
CC(C)CN1CC[C@@]2(CCCN(C(=O)c3cnccn3)C2)C1	none (no result: PNC assembly inh)
COc1cc(/C=N/NC(=O)c2cccnc2)ccc1OS(=O)(=O)c1ccc(C)cc1	ALDH1A1 inh 3.5µM
CCOC(=O)Cc1cc(=O)[nH]c(/N=C(\N)Nc2ccc(C)c(C)c2)n1	none (no result: HPGD inh, PNC assembly inh)
O=[N+]([O-])c1cc(Br)cc(C=Nc2ccc3c(c2)OCO3)c1O	ALDH1A1 inh 10µM (no result: HPGD inh, PNC assembly inh)
CC(C)C[C@H](NC(=O)c1nc[nH]c1C(=O)N1CCN(C(=O)OC(C)(C)C)CC1)C(=O)OCc1ccccc1	none (no result: HPGD inh, PNC assembly inh)
Cc1cccc(NC(=O)C(=O)NCCCc2ccccc2)c1	none
CC1CCCC(C)N1C(=O)CSc1nnc(-c2c[nH]c3ccccc23)o1 (centres undefined)	ALDH1A1 inh 10µM
CC1=C(C(=O)Nc2cc(C)ccc2C)C(c2cccs2)NC(=S)N1 (centres undefined)	ALDH1A1 inh 5.6µM
CCC(=NCCc1c(C)[nH]c2ccc(C)cc12)C1=C(O)CC(c2ccccc2)CC1=O (centres undefined)	PNC assembly inh -116.4
COC(=O)c1ccc(CS(=O)(=O)c2ccccc2C)o1	ALDH1A1 inh 2.2µM
c1ccc(CCNc2c3c(nc4ncnn24)CCC3)cc1	ALDH1A1 inh 3.5µM, HPGD inh 18µM
COc1cccc(N=Nc2c(N)[nH][nH]c2=O)c1	none
O=C1NC(=Nc2ccc(Cl)cc2)/C(=C/c2ccco2)S1	ALDH1A1 inh inconclusive
COc1ccc(NC(=O)c2csc3c2CCCC3)cc1	none
COCCn1nnnc1C(c1cccs1)N1CCCC(C)C1 (centres undefined)	ALDH1A1 inh 11.2µM (no result: HPGD inh, PNC assembly inh)
O=C(CCCOc1ccccc1)Nc1nncs1	none
O=C(Nc1cccc(Cl)c1)NC1CC2CCC(C1)N2Cc1cccs1 (centres undefined)	none (no result: HPGD inh, PNC assembly inh)
COc1ccc(C(=O)NC(=S)Nc2ccccc2N2CCCCC2)cc1[N+](=O)[O-]	ALDH1A1 inh inconclusive
Cn1c(=O)c2c(nc(-n3ccnc3)n2C)n(C)c1=O	PNC assembly inh inconclusive
COC(=O)c1ccc(CNC(=O)COC(=O)C2CCC(C(C)(C)C)CC2)cc1 (centres undefined)	ALDH1A1 inh inconclusive, PNC assembly inh inconclusive
Cc1cccc(N2C(=O)CC(N3CCC(c4nc5ccccc5[nH]4)CC3)C2=O)c1 (centres undefined)	ALDH1A1 inh inconclusive
CCN1CCc2c(sc(NC(=S)NC(=O)c3ccco3)c2C(N)=O)C1	ALDH1A1 inh 7.9µM (no result: HPGD inh, PNC assembly inh)
CN(C)c1cccc(C(=O)NCC2CCCO2)c1 (centres undefined)	ALDH1A1 inh inconclusive, PNC assembly inh inconclusive
COC1=C(Nc2ccc(OC)cc2)C(=O)c2ccccc2C1=O	ALDH1A1 inh inconclusive, HPGD inh 15.8µM
Cc1c(C2CCN(CCc3ccccc3)CC2)noc1-c1ccc(Cl)cc1	ALDH1A1 inh inconclusive (no result: PNC assembly inh)
COCCCNC(=O)c1ccccc1SC	HPGD inh 32µM, PNC assembly inh -107
O=C(NCC1CCCO1)c1ccccn1 (centres undefined)	none
O=C1CCC(C(=O)Nc2cccc(Oc3ccccc3)c2)=NN1	none (no result: HPGD inh, PNC assembly inh)
CCC(CC)C(=O)Nc1cccc(C(=O)Nc2ccc(S(N)(=O)=O)cc2)c1	none (no result: HPGD inh, PNC assembly inh)
COc1ccc(S(=O)(=O)N(C)c2ccc(OCC(=O)Nc3cc(C)on3)cc2)cc1	ALDH1A1 inh inconclusive, PNC assembly inh -97.0
CCN(CC(=O)Nc1ccccc1OC)CC(=O)Nc1sccc1C#N	none (no result: HPGD inh, PNC assembly inh)
Cc1ccc(-c2ccc(/C=N/N=C3/NC(=O)C(CC(=O)O)S3)o2)c([N+](=O)[O-])c1 (centres undefined)	HPGD inh 18µM
C/C(=N\NC(=O)c1nn(C)c(C)c1Br)c1cccc(NC(=O)c2ccoc2C)c1	ALDH1A1 inh inconclusive
CN(C)c1ccc(C(=O)OCc2ccccc2)cc1	ALDH1A1 inh inconclusive, HPGD inh inconclusive
Cc1ccc(/C=N/NC(=O)Cn2nnc(N)n2)o1	none (no result: HPGD inh, PNC assembly inh)
N#C/C(=N\Nc1ccc(F)cc1)C(=N)N1CCCCC1	ALDH1A1 inh 28µM
COc1ccc(S(=O)(=O)N/N=C/c2ccc(OCCN3CCOCC3)c(OC)c2)cc1	none
Cc1ccc(S(=O)(=O)NCc2c(-c3ccccc3)noc2C)cc1	ALDH1A1 inh 4µM (no result: HPGD inh, PNC assembly inh)
O=C(Nc1nnc(SCc2ccc(F)cc2)s1)C1CC(=O)N(Cc2ccccc2)C1 (centres undefined)	none
CCCCn1nc2cc(C(=O)NCc3ccccc3)ccc2c1OCC	ALDH1A1 inh inconclusive, HPGD inh inconclusive
CCOC(=O)c1ccccc1NC(=O)c1cncc(Br)c1	PNC assembly inh -93
C[C@H](N)CCP(=O)(O)O	none (no result: HPGD inh, PNC assembly inh)
CCC(=O)[C@@]1(O)C(=O)N2C(=C3C(=O)OCCC31)N(Cc1ccccc1)C(C)=C(C(=O)OC)C2c1ccccc1 (some centres undefined)	none (no result: HPGD inh, PNC assembly inh)
